# The sample as a whole holds a higher share of hits than the screen did.
# mHTT-CaM PPI inh – inhibitors of human mutant huntingtin-calmodulin interaction; P42858; AlphaScreen His-mHTT/GST-CaM binding, luminescence; inhibition, % at 15 µM; 190,000 tested, 3.6% active; AID 1671202;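 note: 0% = both proteins with DMSO and 100% = one protein alone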
# Pf apPOL inh – Pf-apPOL DNA polymerase inhibition. 210,000 tested, 0.25% active. AID 1794808. inhibition, % at 10 µM. Recombinant Pf-apPOL, molecular beacon fluorescence, 1.5 h
# * marks the source's active call; other numbers are inactive results; / = no result given; ! = not active in a repeat. Cut-off read from the data, not from the text of the source: active = inhibition above about 50%; inactive = the rest.
SMILES,mHTT-CaM PPI inh,Pf apPOL inh
O=C(NCCCn1ccnc1)C(=O)Nc1ccc(F)c(Cl)c1,69.9*,-1.9
Cc1ccccc1-c1cc(N2CCN(C(=O)Cc3cccc(F)c3)CC2)ncn1,9.4,-3.7
Cn1c(=NC(=O)CCSc2ccccc2)sc2cc([N+](=O)[O-])ccc21,12.0,-4.4
O=C1C(=Cc2ccc(Br)o2)C(=O)c2ccccc21,77.0*,-0.5
CN(C(=O)Cn1cnc2c(-c3ccccc3)csc2c1=O)c1ccccc1,-16.3,-1.3
CCN(CC)C1=C(n2nnc3ccccc32)C(=O)c2ccccc2C1=O,27.0,-6.1
O=C(NCC1CCCO1)c1ccc2ncnc(N3CCCC3)c2c1 (configuration not stated),-10.9,3.8
Cc1cccc(CNC(=O)c2cn3ccncc3n2)c1,-0.6,1.6
O=C(N1CCN(c2nc(CN3CCCCC3)cs2)CC1)C1(c2ccccc2)CC1,21.5,-3.3
COc1cccc(NC(=O)c2cc(C(C)(C)C)n(-c3ccccc3)c2C)c1,/,-14.7
COc1ccc(C(NC(=O)Cc2ccccc2)c2ccc3cccnc3c2O)cc1OC (configuration not stated),100.0*,87.0*!
COc1ccc(-c2csc(NC(=O)c3ccc(Br)s3)n2)cc1OC,69.0*!,64.0*!
O=C(C1CCC1)N1CCN(C2=NN=C(c3cccs3)CS2)CC1,77.8*,-4.6
O=C(N1CCCCC1)N1CCN(S(=O)(=O)c2ccc(F)cc2)CC1,-0.4,-2.3
CC1CCN(Cc2csc(N3CCN(C(=O)c4c(F)cccc4F)CC3)n2)CC1,7.0,-0.8
N#CC1=C(N)Oc2n[nH]c(-c3ccncc3)c2C1c1ccc(F)cc1 (configuration not stated),1.0,-7.2
CC1C(=O)N2CCCc3cc(NC(=O)C(=O)NCc4ccc5c(c4)OCO5)cc1c32 (configuration not stated),24.6,3.7
CC1(C)C2CCC1(CS(=O)(=O)N1CCN(C(=O)c3ccco3)CC1)C(=O)C2 (configuration not stated),-1.5,/
Cc1cc(C)c(S(=O)(=O)N=C2C=CC(=O)c3ccccc32)cc1C,98.0*,4.7
COc1ccc(NC(=O)c2cccc(N3CCNC(c4ccccc4)C3)n2)cc1OC (configuration not stated),16.0,-5.3
O=C1NN(c2ccc(F)cc2)C(=O)/C1=C/c1cccc(Br)c1,70.0*,16.6
CCOc1ccc(/C=C2\C(=O)NN(c3cccc(Br)c3)C2=O)cc1OCC,5.0,-2.2
COC(=O)c1cccc(NC(=O)C2CC(=O)N(c3ccccc3)C2)c1 (configuration not stated),7.7,-2.2
O=C(Cc1ccccc1)Nc1cccc(NC(=O)Cc2ccccc2)n1,-4.3,64.6*
O=C(Nc1ccc2c(c1)OCCO2)c1ccnc(N2CCNC(c3ccccc3)C2)c1 (configuration not stated),16.2,3.7
SMILES,mHTT-CaM PPI inh,Pf apPOL inh
CC(=O)Nc1nonc1N1C(=N)S/C(=C\c2ccc(-c3cccc(C(F)(F)F)c3)o2)C1=O,56.0*,-12.6
COc1cc(S(=O)(=O)N2CCN(c3ccc(F)cc3)CC2)c(OC)cc1Br,1.2,-6.2
CCOc1ncccc1CNC(=O)c1ccc(F)cc1Cl,-7.5,-2.6
CCC(=O)N(C)CC(=O)N1N=C(c2ccc(C)c(C)c2)CC1c1ccccc1 (configuration not stated),56.5*,0.6
Cc1cccc(-n2nc3c(c2NC(=O)c2ccco2)CSC3)c1C,60.0*,-6.6
Nc1nc(CC(=O)N2CCN(c3ccccc3)CC2)cs1,-14.0,-6.6
Cc1nc(-c2ccncc2)nc2c1CCC(=O)N2CC1COCCO1 (configuration not stated),5.1,-4.4
CCN(CC)C(=O)CC[C@H]1CC[C@]2(CCCN(S(=O)(=O)c3ccccc3)C2)O1,98.5*,-5.8
Cc1ccc(C(=O)N2CCCC2c2ccccc2C)cc1 (configuration not stated),-9.3,0.0
O=[N+]([O-])c1cc([N+](=O)[O-])c2cccnc2c1Nc1ccc(N2CCOCC2)cc1,56.0*,-1.6
CCCC(=O)Nc1ccc(NC(=O)COc2ccc(Br)cc2)cc1,0.8,-4.3
CC(Oc1ccccc1)C(=O)N[C@@H]1C(=O)N2[C@@H]1SC(C)(C)[C@@H]2C(=O)OCc1ccccc1 (some centres not stated),35.5,-6.6
Cc1cc(O)c(C(C)(C)C)cc1S(=O)c1cc(C(C)(C)C)c(O)cc1C,68.0*,/
O=S(=O)(c1ccccc1)N1N=C(c2cccs2)CC1c1ccc(Br)cc1 (configuration not stated),-4.0,-54.4
CC(C)(C)C1(C)OC2COCCOCCOCCOCCOCCOCC2O1 (configuration not stated),1.0,-0.5
O=C1/C(=C/c2cc([N+](=O)[O-])c(Cl)cc2Cl)Sc2ccccc21,19.0,4.5
CCN1CCN(C(=O)c2c(C)nn(-c3ccccc3)c2C)CC1,3.6,-1.3
O=C(Nc1nnc(-c2ccsc2)o1)C1(c2ccccc2)CCOCC1,99.7*,-149.2
CCC(=O)N1CCc2sc(S(=O)(=O)Nc3ccc(C)cc3C)cc2C1,10.6,-6.1
